# Assay results taken from article PMC7862700, “An all-to-all approach to the identification of sequence-specific readers for epigenetic DNA modifications on cytosine”.
# Legend:
# Experiment in all cases: DAPPL (digital affinity profiling via proximity ligation, sequencing); 10 mM Tris-HCl pH 7.5, 50 mM NaCl, 1 mM DTT, 4% glycerol, room temperature, 30 min; GST-TFs on glutathione beads, 16-mer random dsDNA library, 0.1% formaldehyde crosslink after washing; high values mean tight binding
# FLI1 = target: T1, FLI1 (Homo sapiens, UniProt Q01543 1-452); settings: protein: recombinant; tags: N-terminal GST; dsDNA, one strand shown
# T1 sequence: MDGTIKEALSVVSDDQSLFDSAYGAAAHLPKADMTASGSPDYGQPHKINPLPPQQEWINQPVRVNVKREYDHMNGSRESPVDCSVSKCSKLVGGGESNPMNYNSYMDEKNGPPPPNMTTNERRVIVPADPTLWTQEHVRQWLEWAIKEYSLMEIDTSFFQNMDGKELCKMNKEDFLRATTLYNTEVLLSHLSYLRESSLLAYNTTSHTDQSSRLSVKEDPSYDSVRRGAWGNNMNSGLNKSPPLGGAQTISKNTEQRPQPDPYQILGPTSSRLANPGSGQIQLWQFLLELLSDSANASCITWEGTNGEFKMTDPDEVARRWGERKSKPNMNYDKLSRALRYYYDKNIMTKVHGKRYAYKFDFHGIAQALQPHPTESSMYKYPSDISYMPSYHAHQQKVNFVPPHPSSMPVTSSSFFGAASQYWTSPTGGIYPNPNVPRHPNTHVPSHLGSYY
# In short: (§1)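 The binding signal reported is, for every hexamer, its read frequency for a factor over its read frequency for the tag-only sample. Reads came from pools of yeast-expressed, GST-fused human transcription factors on glutathione beads, barcoded with DNA and mixed with that sample, which were incubated with 200 nmole of a random double-stranded 16-mer DNA library in Tris/NaCl/DTT/glycerol buffer at room temperature for 30 min. After washing, the pools were crosslinked with 0.1% formaldehyde, proximity-ligated with BsaI/T4 ligase for 1 h at 37 °C, PCR-amplified and sequenced on an Illumina NextSeq500.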
# ELK1 = target: T2, ELK1 (Homo sapiens, UniProt P19419 1-428); settings: protein: recombinant; tags: N-terminal GST; dsDNA, one strand shown
# T2 sequence: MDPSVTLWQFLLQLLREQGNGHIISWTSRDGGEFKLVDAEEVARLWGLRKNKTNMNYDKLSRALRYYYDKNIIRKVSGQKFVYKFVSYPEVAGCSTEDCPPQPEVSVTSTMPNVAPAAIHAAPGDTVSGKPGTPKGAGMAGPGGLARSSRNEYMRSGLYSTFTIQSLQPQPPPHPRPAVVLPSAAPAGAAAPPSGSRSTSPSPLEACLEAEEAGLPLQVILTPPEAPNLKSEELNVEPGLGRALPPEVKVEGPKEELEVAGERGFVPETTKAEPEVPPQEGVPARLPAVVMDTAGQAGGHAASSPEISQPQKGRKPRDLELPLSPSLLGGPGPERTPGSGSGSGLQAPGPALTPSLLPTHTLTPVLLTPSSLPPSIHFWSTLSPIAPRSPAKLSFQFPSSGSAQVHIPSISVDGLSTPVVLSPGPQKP
# In short: as §1
# ERG = target: T3, ERG (Homo sapiens, UniProt P11308 1-479); settings: protein: recombinant; tags: N-terminal GST; dsDNA, one strand shown
# T3 sequence: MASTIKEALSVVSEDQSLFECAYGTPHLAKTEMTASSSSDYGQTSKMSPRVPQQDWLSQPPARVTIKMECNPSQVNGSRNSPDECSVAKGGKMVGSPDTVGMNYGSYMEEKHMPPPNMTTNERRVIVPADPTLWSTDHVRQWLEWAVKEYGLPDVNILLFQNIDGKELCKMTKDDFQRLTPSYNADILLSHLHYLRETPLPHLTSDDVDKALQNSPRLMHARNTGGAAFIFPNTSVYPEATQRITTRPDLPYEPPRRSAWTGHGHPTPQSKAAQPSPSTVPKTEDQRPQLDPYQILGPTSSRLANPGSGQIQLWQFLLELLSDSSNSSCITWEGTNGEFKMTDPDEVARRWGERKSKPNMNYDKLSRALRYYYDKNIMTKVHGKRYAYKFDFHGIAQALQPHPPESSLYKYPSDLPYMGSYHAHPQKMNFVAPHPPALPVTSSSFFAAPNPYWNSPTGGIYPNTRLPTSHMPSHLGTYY
# In short: as §1
# EHF = target: T4, EHF (Homo sapiens, UniProt Q9NZC4 1-300); settings: protein: recombinant; tags: N-terminal GST; dsDNA, one strand shown
# T4 sequence: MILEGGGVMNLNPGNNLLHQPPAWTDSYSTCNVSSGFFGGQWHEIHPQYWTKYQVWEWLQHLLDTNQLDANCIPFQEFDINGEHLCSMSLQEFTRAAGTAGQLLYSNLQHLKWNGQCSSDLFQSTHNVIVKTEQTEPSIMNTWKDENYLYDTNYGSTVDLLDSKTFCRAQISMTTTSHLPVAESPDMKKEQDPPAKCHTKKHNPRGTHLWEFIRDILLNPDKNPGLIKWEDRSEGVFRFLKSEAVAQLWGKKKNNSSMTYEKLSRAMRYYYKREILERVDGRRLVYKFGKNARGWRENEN
# In short: as §1
# SPI1 = SPI1 (Homo sapiens, UniProt P17947 1-270); settings: protein: recombinant; tags: N-terminal GST; dsDNA, one strand shown
# In short: as §1
# ELK3 = target: T5, ELK3 (Homo sapiens, UniProt P41970 1-407); settings: protein: recombinant; tags: N-terminal GST; dsDNA, one strand shown
# T5 sequence: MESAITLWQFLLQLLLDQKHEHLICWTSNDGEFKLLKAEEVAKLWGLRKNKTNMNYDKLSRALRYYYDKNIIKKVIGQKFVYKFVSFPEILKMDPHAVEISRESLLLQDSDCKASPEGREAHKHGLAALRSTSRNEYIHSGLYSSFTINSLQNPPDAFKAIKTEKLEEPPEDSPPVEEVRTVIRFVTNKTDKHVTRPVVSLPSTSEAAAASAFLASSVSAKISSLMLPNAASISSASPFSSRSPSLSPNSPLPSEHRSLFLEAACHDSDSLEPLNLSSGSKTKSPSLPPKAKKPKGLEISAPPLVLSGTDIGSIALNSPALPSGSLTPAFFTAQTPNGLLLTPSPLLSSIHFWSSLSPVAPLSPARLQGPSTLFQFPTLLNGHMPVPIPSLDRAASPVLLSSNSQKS
# In short: as §1
# FEV = target: T6, FEV (Homo sapiens, UniProt Q99581 1-238); settings: protein: recombinant; tags: N-terminal GST; dsDNA, one strand shown
# T6 sequence: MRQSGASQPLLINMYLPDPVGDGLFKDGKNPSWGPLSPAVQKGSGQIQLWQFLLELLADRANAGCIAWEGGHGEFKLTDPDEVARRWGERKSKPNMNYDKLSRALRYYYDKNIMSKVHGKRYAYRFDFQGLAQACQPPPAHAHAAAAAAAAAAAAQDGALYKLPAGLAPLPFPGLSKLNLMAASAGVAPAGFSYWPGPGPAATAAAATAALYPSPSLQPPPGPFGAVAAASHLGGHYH
# In short: as §1
# ETV5 = ETV5 (Homo sapiens, UniProt P41161 1-510); settings: protein: recombinant; tags: N-terminal GST; dsDNA, one strand shown
# Sequence of ETV5 (P41161 whole entry): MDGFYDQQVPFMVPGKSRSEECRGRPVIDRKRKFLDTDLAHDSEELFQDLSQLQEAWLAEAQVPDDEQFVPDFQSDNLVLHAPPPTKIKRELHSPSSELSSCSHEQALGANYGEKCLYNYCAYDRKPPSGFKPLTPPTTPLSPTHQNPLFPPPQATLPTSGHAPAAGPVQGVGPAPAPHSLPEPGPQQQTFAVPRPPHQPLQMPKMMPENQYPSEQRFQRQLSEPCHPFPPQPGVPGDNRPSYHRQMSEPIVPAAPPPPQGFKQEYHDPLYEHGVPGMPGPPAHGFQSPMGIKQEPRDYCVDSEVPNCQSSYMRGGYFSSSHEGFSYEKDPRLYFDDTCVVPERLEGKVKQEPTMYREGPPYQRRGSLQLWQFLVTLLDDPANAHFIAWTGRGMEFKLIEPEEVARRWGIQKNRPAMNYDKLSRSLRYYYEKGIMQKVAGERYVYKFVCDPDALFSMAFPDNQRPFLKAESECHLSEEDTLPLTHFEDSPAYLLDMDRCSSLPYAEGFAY
# In short: as §1
# HSF1 = HSF1 (Homo sapiens, UniProt Q00613 1-529); settings: protein: recombinant; tags: N-terminal GST; chain copies: 3; dsDNA, one strand shown
# Sequence of HSF1 (Q00613 whole entry): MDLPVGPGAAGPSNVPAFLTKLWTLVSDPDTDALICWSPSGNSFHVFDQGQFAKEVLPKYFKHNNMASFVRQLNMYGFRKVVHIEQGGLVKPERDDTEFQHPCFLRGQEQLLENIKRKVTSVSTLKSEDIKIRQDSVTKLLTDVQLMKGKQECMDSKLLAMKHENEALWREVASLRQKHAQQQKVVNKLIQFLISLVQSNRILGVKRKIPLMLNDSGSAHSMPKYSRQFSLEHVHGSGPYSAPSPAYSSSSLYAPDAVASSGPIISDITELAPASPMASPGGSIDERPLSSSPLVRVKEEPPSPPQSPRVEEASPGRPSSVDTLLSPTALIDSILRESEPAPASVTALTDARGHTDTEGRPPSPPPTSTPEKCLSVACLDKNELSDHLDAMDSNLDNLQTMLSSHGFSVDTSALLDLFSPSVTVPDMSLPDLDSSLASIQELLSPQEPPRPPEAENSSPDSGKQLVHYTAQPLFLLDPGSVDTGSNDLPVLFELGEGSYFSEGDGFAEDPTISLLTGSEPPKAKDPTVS
# In short: as §1
# SPIC = target: T7, SPIC (Homo sapiens, UniProt Q8N5J4 1-248); settings: protein: recombinant; tags: N-terminal GST; dsDNA, one strand shown
# T7 sequence: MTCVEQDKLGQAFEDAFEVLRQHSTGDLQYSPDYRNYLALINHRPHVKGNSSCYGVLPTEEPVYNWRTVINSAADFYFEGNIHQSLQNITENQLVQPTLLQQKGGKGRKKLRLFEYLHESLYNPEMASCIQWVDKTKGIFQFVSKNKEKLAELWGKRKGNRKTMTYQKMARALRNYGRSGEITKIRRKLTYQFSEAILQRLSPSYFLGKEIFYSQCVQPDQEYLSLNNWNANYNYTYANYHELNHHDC
# In short: as §1
# ELF4 = ELF4 (Homo sapiens, UniProt Q99607 1-663); settings: protein: recombinant; tags: N-terminal GST; dsDNA, one strand shown
# Sequence of ELF4 (Q99607 whole entry): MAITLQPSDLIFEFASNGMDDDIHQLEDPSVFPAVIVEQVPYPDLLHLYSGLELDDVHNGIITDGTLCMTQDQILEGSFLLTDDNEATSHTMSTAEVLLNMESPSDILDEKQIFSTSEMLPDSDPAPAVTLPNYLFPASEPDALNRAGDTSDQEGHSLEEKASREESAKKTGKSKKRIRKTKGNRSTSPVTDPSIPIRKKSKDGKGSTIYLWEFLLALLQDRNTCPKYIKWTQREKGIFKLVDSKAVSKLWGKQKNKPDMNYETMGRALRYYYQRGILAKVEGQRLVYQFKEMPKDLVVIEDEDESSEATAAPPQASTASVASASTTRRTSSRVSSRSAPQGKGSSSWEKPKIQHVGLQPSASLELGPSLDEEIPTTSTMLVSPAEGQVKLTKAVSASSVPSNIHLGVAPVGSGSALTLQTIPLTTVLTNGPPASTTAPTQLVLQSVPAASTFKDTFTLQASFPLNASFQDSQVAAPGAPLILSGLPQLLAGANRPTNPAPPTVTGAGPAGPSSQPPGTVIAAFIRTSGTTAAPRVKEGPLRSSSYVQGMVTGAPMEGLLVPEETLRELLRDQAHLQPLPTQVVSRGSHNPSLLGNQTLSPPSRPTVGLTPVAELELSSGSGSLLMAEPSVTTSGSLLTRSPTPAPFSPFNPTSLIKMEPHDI
# In short: as §1
# ELK4 = target: T8, ELK4 (Homo sapiens, UniProt P28324-2 1-405); settings: protein: recombinant; tags: N-terminal GST; dsDNA, one strand shown
# T8 sequence: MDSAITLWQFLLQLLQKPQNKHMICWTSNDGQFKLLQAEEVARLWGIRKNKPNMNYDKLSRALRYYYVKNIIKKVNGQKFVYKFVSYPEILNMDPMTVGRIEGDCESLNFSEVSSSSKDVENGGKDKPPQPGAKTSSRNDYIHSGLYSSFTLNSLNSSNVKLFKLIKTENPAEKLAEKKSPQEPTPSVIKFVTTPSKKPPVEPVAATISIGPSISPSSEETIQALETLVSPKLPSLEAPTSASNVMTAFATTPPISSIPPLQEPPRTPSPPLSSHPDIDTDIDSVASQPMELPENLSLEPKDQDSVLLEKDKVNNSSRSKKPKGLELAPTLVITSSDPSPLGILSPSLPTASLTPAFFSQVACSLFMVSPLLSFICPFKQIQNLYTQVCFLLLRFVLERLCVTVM
# In short: as §1
# ETV2 = target: T9, ETV2 (Homo sapiens, UniProt O00321 1-342); settings: protein: recombinant; tags: N-terminal GST; dsDNA, one strand shown
# T9 sequence: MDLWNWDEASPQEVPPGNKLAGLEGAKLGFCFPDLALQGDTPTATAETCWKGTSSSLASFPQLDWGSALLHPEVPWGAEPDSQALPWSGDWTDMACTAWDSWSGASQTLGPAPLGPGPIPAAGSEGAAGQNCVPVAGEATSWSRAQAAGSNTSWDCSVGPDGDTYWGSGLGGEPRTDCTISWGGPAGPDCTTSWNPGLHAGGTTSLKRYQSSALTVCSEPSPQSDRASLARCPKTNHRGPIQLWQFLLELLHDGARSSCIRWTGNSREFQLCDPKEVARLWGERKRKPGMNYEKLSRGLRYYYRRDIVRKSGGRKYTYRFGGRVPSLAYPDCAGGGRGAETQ
# In short: as §1
# CRX = CRX (Homo sapiens, UniProt O43186 1-299); settings: protein: recombinant; tags: N-terminal GST; dsDNA, one strand shown
# Sequence of CRX (O43186 whole entry): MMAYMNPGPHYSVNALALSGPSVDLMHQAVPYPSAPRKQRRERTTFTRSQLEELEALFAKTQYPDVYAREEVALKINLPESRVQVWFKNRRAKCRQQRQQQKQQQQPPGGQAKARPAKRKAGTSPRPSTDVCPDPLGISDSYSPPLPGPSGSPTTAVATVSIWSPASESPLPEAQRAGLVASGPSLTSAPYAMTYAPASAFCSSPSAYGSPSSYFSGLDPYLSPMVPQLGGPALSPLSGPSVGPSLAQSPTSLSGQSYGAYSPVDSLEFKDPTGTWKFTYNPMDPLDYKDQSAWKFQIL
# In short: as §1
# ETV1 = ETV1 (Homo sapiens, UniProt P50549 1-477); settings: protein: recombinant; tags: N-terminal GST; dsDNA, one strand shown
# Sequence of ETV1 (P50549 whole entry): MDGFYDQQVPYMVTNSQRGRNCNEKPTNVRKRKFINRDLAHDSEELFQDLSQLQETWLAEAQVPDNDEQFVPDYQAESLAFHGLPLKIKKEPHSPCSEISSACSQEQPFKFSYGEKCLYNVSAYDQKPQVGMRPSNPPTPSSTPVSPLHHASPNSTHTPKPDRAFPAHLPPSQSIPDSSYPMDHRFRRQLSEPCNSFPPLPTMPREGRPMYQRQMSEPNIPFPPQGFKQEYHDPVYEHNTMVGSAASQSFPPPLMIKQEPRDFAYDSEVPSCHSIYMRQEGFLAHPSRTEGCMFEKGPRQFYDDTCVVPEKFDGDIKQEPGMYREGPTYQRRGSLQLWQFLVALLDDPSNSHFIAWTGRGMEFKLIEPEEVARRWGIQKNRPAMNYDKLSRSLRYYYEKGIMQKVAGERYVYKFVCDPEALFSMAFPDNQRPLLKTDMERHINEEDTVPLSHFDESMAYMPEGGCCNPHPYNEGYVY
# In short: as §1
sequence,measurement,setting,value
TATTAG,binding signal,FLI1,"1.05 fold enrichment (6-mer frequency, TF over GST control)"
same,binding signal,ELK1,"1.03 fold enrichment (6-mer frequency, TF over GST control)"
same,binding signal,ERG,"1.07 fold enrichment (6-mer frequency, TF over GST control)"
same,binding signal,EHF,"1.02 fold enrichment (6-mer frequency, TF over GST control)"
same,binding signal,SPI1,"1.09 fold enrichment (6-mer frequency, TF over GST control)"
same,binding signal,ELK3,"1.18 fold enrichment (6-mer frequency, TF over GST control)"
same,binding signal,FEV,"1.02 fold enrichment (6-mer frequency, TF over GST control)"
same,binding signal,ETV5,"1.04 fold enrichment (6-mer frequency, TF over GST control)"
same,binding signal,HSF1,"1.42 fold enrichment (6-mer frequency, TF over GST control)"
same,binding signal,SPIC,"1.13 fold enrichment (6-mer frequency, TF over GST control)"
same,binding signal,ELF4,"1.05 fold enrichment (6-mer frequency, TF over GST control)"
same,binding signal,ELK4,"1.04 fold enrichment (6-mer frequency, TF over GST control)"
same,binding signal,ETV2,"1.23 fold enrichment (6-mer frequency, TF over GST control)"
same,binding signal,CRX,"1.94 fold enrichment (6-mer frequency, TF over GST control)"
same,binding signal,ETV1,"1.12 fold enrichment (6-mer frequency, TF over GST control)"
